# PubChem BioAssay (NCATS)
# Inconclusive results are not listed. Calls of active or inactive are those of the source. The call rests on the fitted dose curve; in most records, active means well fitted curve in the direction sought with a large enough effect; inconclusive means small, poorly fitted or top-dose-only effect, or another doubt; inactive means no such curve, though single readings can be large; an effect the other way counts as inactive or inconclusive.
# Assays:
# [1] = biological target: Cytochrome P450 2D6 (Homo sapiens) (UniProt P10635); assay: qHTS Assay for Inhibitors and Substrates of Cytochrome P450 2D6 (AID 891); further: potency means the concentration at half of the fitted maximal effect; nearly all actives have a fitted effect of over 60% in size
# Chain of Cytochrome P450 2D6 (Homo sapiens) (P10635 whole entry, looked up): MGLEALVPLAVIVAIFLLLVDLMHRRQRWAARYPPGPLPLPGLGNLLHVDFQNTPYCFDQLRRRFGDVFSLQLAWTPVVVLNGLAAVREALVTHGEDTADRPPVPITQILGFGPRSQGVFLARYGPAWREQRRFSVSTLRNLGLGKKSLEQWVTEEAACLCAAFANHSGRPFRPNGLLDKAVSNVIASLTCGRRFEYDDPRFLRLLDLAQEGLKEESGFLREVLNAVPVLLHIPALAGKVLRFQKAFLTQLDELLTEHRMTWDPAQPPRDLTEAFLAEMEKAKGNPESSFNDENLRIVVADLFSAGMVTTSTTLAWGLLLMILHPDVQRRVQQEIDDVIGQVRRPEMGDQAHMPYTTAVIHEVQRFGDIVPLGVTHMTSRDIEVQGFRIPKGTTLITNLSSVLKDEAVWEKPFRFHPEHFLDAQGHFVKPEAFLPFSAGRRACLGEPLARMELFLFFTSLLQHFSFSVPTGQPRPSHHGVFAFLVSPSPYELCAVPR
# In short: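 Human CYP2D6 (5 nM) with 30 uM Luciferin-ME EGE (at Km) in 100 mM KPO4, compound preincubated 10 min, then NADPH regeneration system for 60 min at room temperature. Luciferin read by luminescence; normalized to 1.43 uM quinidine.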
# [2] = Confirmation and Secondary Assay for Modulators of Hemoglobin Beta Chain Splicing at IVS2 654 locus (AID 910);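 further: HeLa cells stably carrying EGFP split by mutant beta-globin IVS2-654 intron; per-well total GFP intensity by laser scanning cytometry after 2-day treatment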
# In short: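 Readout: per-well total peak green fluorescence (488 nm ex, 500–520 nm em) from objects 5–250 µm, reflecting correct splicing of an EGFP-654 reporter. Compounds were applied for 2 days at 37 °C to overnight-plated HeLa EGFP-654 cells; controls were DMSO and 500 nM IVS2-654 PNA.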
# [3] = Confirmation and Secondary Assay for Modulators of Hemoglobin Beta Chain Splicing at IVS2 705 locus (AID 930);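 further: HeLa cells stably expressing the EGFP-705 splicing reporter; series mostly up to about 46 µM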
# In short: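 HeLa cells stably carrying EGFP interrupted by mutant beta-globin IVS2-705 intron (CMV-driven) were seeded at 500 cells/well, treated next day with compound for 2 days at 37C; corrected splicing restores EGFP, read as total peak GFP intensity per well.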
smiles,measurement,setting,value
CNc1nc(-c2ccccc2CN(C)C)nc2ccccc12,Potency,[1],3980 nM (active)
FC(F)(F)c1ccccc1-c1ccc2ncnc(NCc3cccnc3)c2c1,Potency,[1],1580 nM (active)
CN(C)Cc1ccccc1-c1cc(N(C)Cc2ccco2)ncn1,Potency,[1],7940 nM (active)
CN(C)C(=O)c1ccc(-c2cncnc2NCCc2cnc[nH]2)cc1,Potency,[1],794 nM (active)
COc1ccccc1-c1cncnc1-n1ccnc1,outcome,[2],inactive
same,outcome,[3],inactive
